mHTT CaM bind = inhibitors of human mutant huntingtin-calmodulin interaction; P42858; AlphaScreen His-mHTT/GST-CaM binding, luminescence; inhibition, % at 15 µM; 3.6% of 190,000 active
Pf apPOL inh = Pf-apPOL DNA polymerase inhibition; 0.25% of 210,000 active; Recombinant Pf-apPOL, molecular beacon fluorescence, 1.5 h; inhibition, % at 10 µM
Large screens that a line does not name were inactive. This is one part of a sample in which hits are shown more often than they occur. No stated cut-off is given here; in the data, active means inhibition above about 50%; inactive means the rest.

CCc1ccc(C(=O)CCN(C)C)cc1	none
COc1cc(CNCCc2cccc(Cl)c2)c([N+](=O)[O-])cc1OC	mHTT CaM bind 57
CCN1CCN(Cc2ccsc2)CC1	none
CCC(=O)N1N=C2C3CCN(CC3)C2C1c1ccc(F)cc1 (stereo unspecified)	none
COc1ccc(/C=C/[N+](=O)[O-])cc1I	mHTT CaM bind 72
COC(=O)c1ccccc1NC(=O)c1cccn(Cc2ccc(Cl)cc2Cl)c1=O	none
CCC(=O)Nc1ccc(Cl)cc1C(=O)c1ccccc1	none
Brc1ccc2c(c1)C1C=CCC1C(c1cccnc1)N2 (stereo unspecified)	mHTT CaM bind 85
COc1cccc(CN2CCN(c3ccc(F)cc3)CC2)c1OC	Pf apPOL inh 58
COc1cc2c(cc1OC)C1c3cc([N+](=O)[O-])ccc3Oc3cc(C#N)c(C#N)cc3N1CC2 (stereo unspecified)	none
O=[N+]([O-])c1ccc(N2CCNCC2)cc1NCCO	none
CC(C)c1c(C(=O)O)nnn1Cc1ccccc1	none
COCCN1CCC(N2CCCN(C(=O)Cc3c[nH]c4ccccc34)CC2)C1=O (stereo unspecified)	none
O=[N+]([O-])c1ccc(N2CCNCC2)cc1NCCc1ccccc1	mHTT CaM bind 91
COc1cccc(CN2CCN(c3ccc(Cl)cc3)CC2)c1OC	none
COc1cc(OC)c(OC)cc1CNCCc1cccc(Cl)c1	none
O=C(CN1CCOCC1)Nc1ccc(Cl)cc1C(=O)c1ccccc1	Pf apPOL inh 74
CC1(C)Cc2c(C#N)c(N3CCNCC3)nc(Cc3ccccc3)c2CO1	none
CN1CCN(Cc2ccco2)CC1	Pf apPOL inh 78
N#Cc1c(Cl)c(Cl)nc(N2CCCNCC2)c1Cl	mHTT CaM bind 100
CN(C)CCC(=O)c1ccc(Cl)c(Cl)c1	mHTT CaM bind 100
CN1CCN(Cc2ccc[nH]2)CC1	none
COC1CCCCC1NCCc1cccc(Cl)c1 (stereo unspecified)	none
Cc1ccc(CNC(C)Cc2ccccc2)o1 (stereo unspecified)	none
COc1cc2c(cc1OC)-c1c(OC)c(OC)c([N+](=O)[O-])c3c1C(C2)N(C)CC3 (stereo unspecified)	mHTT CaM bind 57 (no result: Pf apPOL inh)
COc1ccc2c(c1)C1(CCN(C(=O)C3CCCC3)C1)C(=O)N2 (stereo unspecified)	none
NP(=O)(Oc1ccccc1F)Oc1ccccc1F	none
O=C(NC(Oc1ccccc1[N+](=O)[O-])C(Cl)(Cl)Cl)c1ccco1 (stereo unspecified)	none
CCc1ccc(NC(=O)C2c3cc(OC)c(OC)cc3C(=O)N3CCCCC23)cc1 (stereo unspecified)	none
Nc1nonc1N=[N+]([O-])c1nonc1N	none (no result: Pf apPOL inh)
COc1ccc(/C=C/[N+](=O)[O-])cc1	none
Fc1ccc(N2CCN(CCc3ccccc3)CC2)cc1	none
COc1cccc(N2CCNCC2)n1	none (no result: Pf apPOL inh)
Brc1cccc(C2CC(c3cccnc3)Nc3nnnn32)c1 (stereo unspecified)	none
CN(C)C(=O)Oc1ccc2c(c1)OC(=Cc1ccc(Cl)cc1)C2=O	none
COc1ccc(/C=C/[N+](=O)[O-])cc1Br	mHTT CaM bind 67
CN(C)c1ccc(/C=C/[N+](=O)[O-])cc1Br	none
c1nnc(C2CC2)n1C1CCNCC1	none

Compound activity deposited in PubChem BioAssay by University of Kansas High Throughput Screening Laboratory.
